Pf growth 96h: Primary qHTS for delayed death inhibitors of the malarial parasite plastid, 96 hour incubation. P. falciparum luciferase reporter growth, 96 h. Potency, µM (top dose mostly 28.7 µM), inactives show at the top dose activity change, negative = inhibition, usual class: inhibitors. hit rate 6.9% among 320,000. AID 504834, 2011; note: % is set by controls: 0 for no effect and ±100 for the full control effect
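Erythrocytes infected with luciferase-expressing P. falciparum were dispensed at 2% hematocrit and 0.05% parasitemia (final), then incubated with compounds 96 hours at 37 C in 5% CO2. Luminescence after detection reagent addition reported growth.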
Sm TGR block: qHTS Assay for the Inhibitors of Schistosoma Mansoni Peroxiredoxins; Schistosoma mansoni thioredoxin glutathione reductase (TGR), Q962Y6; purified TGR, DTNB reduction, TNB absorbance 405 nm; Potency, µM (highest dose often 114 µM), for the others: at the top dose activity change, negative = inhibition, usual class: inhibitors; hit rate 3% among 360,000; AID 485364, 2010; note: % is set by controls: 0 for no effect and ±100 for the full control effect; nearly all actives have a fitted effect of over 60% in size
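TGR 20 nM + NADPH 100 uM (dispensed conc.), cpd preinc 15 min RT; start with NADPH (500 uM addition) then DTNB (15 mM addition). Kinetic TNB absorbance, 405 nm filter. Four-parameter Hill fit across titration.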
NS1 inh: qHTS Assay for Inhibitors of Influenza NS1 Protein Function; Potency, µM (titrated, usually from 46.1 µM), inactives show at the top dose activity, positive = more growth; AID 2326, 2010; hit rate 0.4% among 270,000; calls by dose curve; note: actives are rising curves; nearly all actives have a fitted effect of over 50% in size
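Recovery from NS1-induced slow growth read by OD600 in budding yeast switched to galactose assay medium (pH 6.0, -URA) at 1:100 dilution. Compound 23 nl per well; the matching strain lacking NS1 serves as control.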
Pf growth 48h: Primary qHTS for delayed death inhibitors of the malarial parasite plastid, 48 hour incubation; P. falciparum luciferase growth in erythrocytes, 48 h; Potency, µM (titrated, usually from 28.7 µM), for the others: top-dose activity change, negative = inhibition, actives largely listed as inhibitors; hit rate 5.9% among 310,000; AID 504832, 2011; note: % is set by controls: 0 for no effect and ±100 for the full control effect
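Firefly luciferase activity from engineered P. falciparum reports growth; inhibitors lower the luminescent signal. Cultures contained 2% hematocrit erythrocytes at 0.1% final parasitemia.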
AMA1 RON2 block: qHTS for Inhibitors of AMA1-RON; Towards Development of Antimalarial Drug Lead: Primary Screen. AlphaScreen AMA1-biotinylated RON2 peptide binding. Potency, µM (highest dose often 58.2 µM), inactives show at the top dose activity change, negative = inhibition, most hits filed as inhibitors. hit rate 0.2% among 360,000. AID 720542, 2013;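 note: 0% = vehicle wells and -100% = peptide control; nearly all actives have a fitted effect of over 45% in size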
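AMA1 (3D7) with his tag at 25 nM final met compounds first, then biotinylated RON2 peptide at 25 nM; detection used donor plus acceptor beads, 10 µg/mL apiece, read by AlphaScreen after 30 min at room temperature.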
Starred values were filed as active, the others as inactive; [ ] = remark or other dose. Only some compounds are listed: those with a hit (about 11% of all), similar ones and a draw of the others. Unless noted, calls come from the whole dose curve; as a rule, active = well fitted curve in the direction sought with a large enough effect; inconclusive = small, poorly fitted or top-dose-only effect, or another doubt; inactive = no such curve, though single readings can be large; an effect the other way counts as inactive or inconclusive. Potency is the fitted concentration of half-maximal effect.

`COc1ccc(-c2cc(C)no2)cc1S(=O)(=O)Nc1cccc(C(F)(F)F)c1` gave Sm TGR block 3%.
Screening Cc1nc2sc(C#N)c(N)c2c2c1CCCC2 returned Pf growth 96h 12µM*, Sm TGR block 0%, NS1 inh -58%, Pf growth 48h 25% and AMA1 RON2 block 12%.
`COc1cc(S(=O)(=O)NCCCn2ccnc2)ccc1F` gave Pf growth 96h inconclusive, Sm TGR block -5%, NS1 inh 5%, Pf growth 48h 30% and AMA1 RON2 block 6%.
Screening CCCN(CCC)C(=O)CC(c1ccccc1)c1ccco1 (stereo unspecified) returned Pf growth 96h inconclusive, Sm TGR block 14µM*, NS1 inh 3%, Pf growth 48h 12µM* and AMA1 RON2 block -10%.
For COCCn1c(SCC(=O)N2CCCc3ccccc32)nnc1-c1ccoc1C the results were Pf growth 96h inconclusive, Sm TGR block 40µM*, NS1 inh -2%, Pf growth 48h -19% and AMA1 RON2 block -2%.
For Cc1ccc(S(=O)(=O)N2CCC(C(=O)N3CCCC3C(=O)N[C@@H](CC(C)C)C(=O)NCC(N)=O)CC2)cc1 (stereo partly specified) the results were Pf growth 96h 6.6µM*, Sm TGR block 3%, NS1 inh 12%, Pf growth 48h inconclusive and AMA1 RON2 block 21%.
Screening CC1(C)CC(=O)c2c(oc3cc(O)c(O)cc23)C1 returned Pf growth 96h 58%, Sm TGR block inconclusive, NS1 inh -8% and AMA1 RON2 block 1.6µM*.
Screening Cc1cc(O)c(C(c2ccccc2Cl)N2CCN(c3ccccc3)CC2)c(=O)n1Cc1ccco1 (stereo unspecified) returned Sm TGR block 2.8µM*.
`CCCSCCCNC(=O)c1ccccc1NC(=O)C1=CSCCO1` gave Pf growth 96h 13µM*, Sm TGR block -1%, NS1 inh -17%, Pf growth 48h -30% and AMA1 RON2 block -15%.
For CC(NC(=O)C(=O)NCCN1CCN(C(=O)c2ccccc2Br)CC1)c1ccccc1 (stereo unspecified) the results were Pf growth 96h 3%, Sm TGR block -6%, NS1 inh 0%, Pf growth 48h -19% and AMA1 RON2 block -2%.
`Cc1nc(Cc2ccccc2)sc1CC#N` gave AMA1 RON2 block 1%.
`O=C(CCS(=O)(=O)c1ccccc1)N(CCCN1CCOCC1)c1nc2ccc(F)cc2s1` gave Pf growth 96h 117%, Sm TGR block 13µM*, Pf growth 48h 69% and AMA1 RON2 block -1%.
For COc1ccc(-c2cc(C(=O)N3CCN(c4ccccc4O)CC3)c3ccccc3n2)cc1 the results were Pf growth 96h -114%, Sm TGR block -17%, Pf growth 48h inconclusive and AMA1 RON2 block -5%.
COc1ccccc1N1C(=O)CC(N2CCN(c3ccc([N+](=O)[O-])cc3)CC2)C1=O (stereo unspecified) was read as Pf growth 96h 37%, Sm TGR block 40µM*, NS1 inh -21%, Pf growth 48h -2% and AMA1 RON2 block 1%.
CCCc1nc2ccc(Cl)cn2c1Cc1ccccc1 was read as AMA1 RON2 block -4%.
`CCN(Cc1ccccc1)Cc1c(O)ccc2c(=O)c(-c3ccc(Cl)cc3)c(C(F)(F)F)oc12` gave Sm TGR block 9%.
Cn1c(=O)c(=O)n(C)c2cc(N3CCOCC3)c(NS(=O)(=O)c3ccc(F)c(Cl)c3)cc21 was read as Pf growth 96h 32%, Sm TGR block -16%, NS1 inh 4%, Pf growth 48h -10% and AMA1 RON2 block -10%.
`CC1(C)CC(=O)c2cnc(NC(=O)CSC(=S)N3CCCCC3)nc2C1` gave Pf growth 96h inconclusive, Sm TGR block -9%, NS1 inh 1%, Pf growth 48h 12% and AMA1 RON2 block 12%.
For COc1cc(/C=C/c2nnc3c4ccccc4ncn23)cc(OC)c1OC the results were Pf growth 96h inconclusive, Sm TGR block -4%, NS1 inh 0%, Pf growth 48h 9.3µM* and AMA1 RON2 block 5%[2.32 µM].
Screening C=CCOC(=O)C1=C(C)OC(N)=C(C#N)C1c1ccoc1 (stereo unspecified) returned Pf growth 96h 16%, Sm TGR block 20µM*, NS1 inh 5%, Pf growth 48h -7% and AMA1 RON2 block 9%.
For COc1cc(-c2nc3ccc(N4CCN(C)CC4)cc3[nH]2)cc(OC)c1OC the results were Pf growth 96h 3.7µM*, Sm TGR block 5%, Pf growth 48h 9.3µM* and AMA1 RON2 block -6%.
For CC1OC(O[C@H]2CC[C@]3(C)C4C=C[C@]56OC[C@@]7(CC[C@@H](C)[C@H](C)C75)[C@H](O)C[C@@]6(C)[C@]4(C)CC[C@H]3C2(C)C)C(OC2OC(CO)C(O)C(O)C2OC2OCC(O)C(O)C2O)C(O)C1O (stereo partly specified) the results were Pf growth 96h inconclusive, Sm TGR block 12%, NS1 inh -67% and Pf growth 48h inconclusive.
Screening CC1(N=Cc2cc(Cl)ccc2O)COP(=O)(NC2CCCC2)OC1 (stereo unspecified) returned AMA1 RON2 block 11%.
O=C1c2ccccc2C(=O)C1(CO)c1ccc(OC(F)F)cc1 was read as Pf growth 96h 126%, Sm TGR block -8%, NS1 inh 11%, Pf growth 48h 12µM* and AMA1 RON2 block 0%.
`O=C(CSc1nc2ncc(Cl)cc2[nH]1)c1c[nH]c2ccccc12` gave Pf growth 96h 1.9µM*, Sm TGR block -5%, NS1 inh 2%, Pf growth 48h 10µM* and AMA1 RON2 block 0%.
`O=C(NC(=S)N1CCN(C/C=C/c2ccccc2)CC1)c1ccc(F)cc1` gave Pf growth 96h inconclusive, Sm TGR block -15%, NS1 inh -17%, Pf growth 48h 10µM* and AMA1 RON2 block 17%.
`Cc1ccc2nc(-c3cccc(Br)c3)cc(C(=O)NC3=NCCS3)c2c1` gave Pf growth 96h 45%, NS1 inh 11%, Pf growth 48h 4.7µM* and AMA1 RON2 block 23%.
Screening COc1ccc(CC(=O)NNS(=O)(=O)c2ccccc2[N+](=O)[O-])cc1 returned Pf growth 96h 4.7µM*, Sm TGR block -1%, NS1 inh 4%, Pf growth 48h 24% and AMA1 RON2 block -3%.
For Cc1ccc(-c2ccc(S(=O)(=O)N3CC(C)OC(C)C3)cc2)cc1 (stereo unspecified) the results were Pf growth 96h 31%, Sm TGR block 1%, NS1 inh -3%, Pf growth 48h 26% and AMA1 RON2 block -4%.
`COc1cc(OC)c(N(C)S(=O)(=O)c2cccc(C(=O)Nc3nc(C)cs3)c2)cc1Cl` gave Pf growth 96h inconclusive, Sm TGR block -17%, Pf growth 48h 13µM* and AMA1 RON2 block -12%.

Assay outcomes from PubChem BioAssay.
